Screens deposited in PubChem by National Center for Advancing Translational Sciences (NCATS).
GLP1R ag = agonists of human GLP-1 receptor; P43220; HEK293 GLP-1R CRE-luciferase, luminescence, 4-6 h; cells express a hypersensitive GLP-1R form; Potency, µM (top dose mostly 45.6 µM), for inactives: top-dose activation, actives largely listed as activators; hit rate 0.007% among 380,000; AID 624172; note: % of control where 0% means no effect
GLP1R inv ag = inverse agonists of human GLP-1 receptor; P43220; HEK293 GLP-1R CRE-luciferase, luminescence, 24 h; GLP-1R form is constitutively active; Potency, µM (titrated, usually from 38.3 µM), inactives show top-dose activity change, negative = inhibition, actives largely listed as inhibitors; hit rate 1.6% among 410,000; note: % is set by controls: 0 for no effect and ±100 for the full control effect; nearly all actives have a fitted effect of over 55% in size
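GLP-1R inverse agonism mode: basal reporter luminescence in engineered HEK293 cells measured after one day of compound exposure at 37 deg C, with a 12 min room-temperature detection step.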
RGS4 inh = inhibitors of human regulator of G protein signaling 4 | P49798 | Transcreener GDP fluorescence polarization, RGS4-accelerated GTP hydrolysis | Potency, µM (top dose mostly 114 µM), inactives show at the highest dose activity change, negative = inhibition, most hits filed as inhibitors | hit rate 0.039% among 390,000; note: % is set by controls: 0 for no effect and ±100 for the full control effect; nearly all actives have a fitted effect of over 75% in size
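MLSMR compounds (23 nl, pin-transferred) preincubated 10 min at room temperature with a 500nM (2x) first reagent, then RGS4 at 900nM (2x) plus Transcreener GDP mix added; fluorescence polarization (620/688 nm) read before and after 90 min at 30 °C.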
PTHR1 agonist = agonists of human PTHR1 parathyroid hormone receptor; Q03431; HEK293 GP2 PTHR1 cells, GloSensor cAMP luminescence, 1 h; hit rate 0.075% among 410,000; AID 743266; Potency, µM (series often up to 115 µM), for inactives: at the top dose activation, actives largely listed as activators; note: nearly all actives have a fitted effect of over 55% in size
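HEK-293-derived GP2 cells expressing PTHR1 and a GloSensor cAMP reporter, 3,000/well, plated overnight, given luciferin plus IBMX (each 0.5 mM as added) for 1 h at 37 °C, then compound for 1 h at 37 °C. Luminescence was read after 15 min at room temperature.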
HEK293 tox = cytotoxicity in counter-screen for GLP-1R inverse agonists. HEK293 cAMP-luciferase reporter cells, luminescence, 24 h. Potency, µM (series often up to 38.3 µM), without a hit: at the highest dose activity change, negative = inhibition, most hits filed as inhibitors. hit rate 0.13% among 410,000;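 note: loss of luciferase light is scored as toxicity; % is set by controls: 0 for no effect and ±100 for the full control effect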
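Step one: seed cells (200 cells/uL, DMEM with 10% Nu serum, 1% pen-strep). Step two: 12-hour incubation at 37 deg C. Step three: pin 23 nL compound, incubate 24 hr. Step four: add luciferase reagent, read luminescence 12 min later.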
Active calls of the source: *; i = inactive; ? = inconclusive; nt = not tested or not shown; ! = not active in a repeat; [ ] = dose if it differs, or a comment. Most compounds without a hit are left out; they make up all but 1.7% or so of the library. Calls come from the whole dose curve; as a rule, active = well fitted curve in the direction sought with a large enough effect; inconclusive = small, poorly fitted or top-dose-only effect, or another doubt; inactive = no such curve, though single readings can be large; an effect the other way counts as inactive or inconclusive. Potency is the fitted concentration of half-maximal effect.

SMILES	GLP1R ag	GLP1R inv ag	RGS4 inh	PTHR1 agonist	HEK293 tox
Cc1ccc(CC(=O)Nc2cccc(C(=O)Nc3c(C)n(C)n(-c4ccccc4)c3=O)c2)cc1C	12%	-18%	nt	-15%	-11%
Cc1ccccc1CN(C)C(=O)COC(=O)c1ccc2[nH]c(C)c(C)c2c1	2%	8.9µM*	35%	0%	-29%
COc1ccc(-n2c(C)cc(C(=O)CN3C(=O)NC4(CCCc5sccc54)C3=O)c2C)cc1 (stereo not given)	4%	13µM*	-22%	-28%	-8%
Cc1onc(-c2ccccc2)c1C(=O)Nc1cccc(OC(C)C)c1	-4%	11µM*	18%	-11%[57.5 µM]	-8%
FC(F)(F)c1cccc(N2CCN(C(=S)NC3CCCC3)CC2)c1	-2%	7.9µM*	-22%	-22%[57.5 µM]	?
CC(=O)c1cccc(NC(=O)COC(=O)c2ccccc2C)c1	11%	4%	-7%	-36%	-2%
COc1ccc(NC(=O)N2CCc3c(sc4c3CCCC4)C2c2ccc(F)cc2)cc1 (stereo not given)	nt	2.8µM*	22%	-21%	6%
CCc1ccc(S(=O)(=O)c2c[nH]c3cc(OC)c(OC)cc3c2=O)cc1	nt	4%	-7%	-1%	9%
CCOC(=O)Cc1csc(NC(=O)Nc2ccc(Cl)cc2)n1	-1%	11µM*	-32%	-42%	1%
COc1cc(CN(C2CC2)S(=O)(=O)c2ccccc2Br)cc(OC)c1	24%	10µM*	29%	i	8%
CCC1=Nc2cc(C(=O)NCc3cccnc3)ccc2Sc2ccc(C)cc21	17%	1.8µM*	14%	?	?
Cc1ccc(C2NC(c3ccc(C)cc3)C([N+](=O)[O-])C(C)(C)C2[N+](=O)[O-])cc1 (stereo not given)	1%	?	-7%	i	45%
CC(C)NCCOCCSc1ccc(Cl)cc1	-5%	13µM*	-17%	-16%	-5%
Cc1ccccc1S(=O)(=O)N1[C@@H](c2ccccc2)C(C(=O)O)=CC[C@H]1c1ccc(Cl)cc1	-4%	7.1µM*	0%	-7%	-13%
CC(C)CCNC(=O)c1ccc(Cn2c(SCC(=O)NC(C)C)nc3ccccc3c2=O)cc1	11%	7%	-16%	i	2%
O=C(CSc1cn(CC(=O)N2CCCCC2)c2ccccc12)NCc1ccccc1Cl	nt	?	19%	-17%	-15%
O=c1onc(-c2ccccc2Cl)n1-c1ccccc1Cl	-3%	?	-10%	-4%	9%
COc1ccc(NC(=O)CN2C(=O)C(c3ccccc3)=NC23CCCCCC3)cc1	-21%	?	-25%	-17%	-16%
Cc1nnc(SCC(=O)NC2CCCCC2)n1-c1ccccc1	0%	13%	nt	-19%	1%
CN(C)c1ccc(C(=O)NCc2ccc3c(c2)CCN3C(=O)c2ccccc2)cc1	nt	-31%	-1%	i	4%
CCSc1nnc(NC(=O)NC(C)(C(F)(F)F)C(F)(F)F)s1	-1%	10µM*	-21%	-29%	-22%
CCO/C=C/C(O)(CNC(=O)c1ccc(C(C)(C)C)cc1)C(F)(F)F (stereo not given)	-2%	8.9µM*	-11%	-18%	-17%
Cc1ccc(NC(=S)/C(=C(\[O-])c2ccc(Cl)s2)[n+]2cccc(CO)c2)cc1C	-14%	?	-30%	i	-21%
Cc1ccc(/C=C/C(=O)N2CC(C)CC(C)C2)o1 (stereo not given)	-27%	10µM*	?	-94%[57.5 µM]	?
Cc1ccc(S(=O)(=O)N(CCC(=O)NCc2ccccc2F)c2ccccc2)cc1	10%	?	-5%	-27%	0%
COc1cc(-c2nc3ccc(C)cn3c2Nc2ccc(Cl)cc2)ccc1O	nt	3.5µM*	-14%	-16%	?
CCn1c(CNC(=O)C23CC4CC(CC(C4)C2)C3)nnc1SCC(=O)Nc1ccccc1	0%	5%	-21%	-30%	-22%
CC(C)Oc1ccccc1C1Nc2ccccc2C(=O)N1c1ccc2c(c1)OCCO2 (stereo not given)	-9%	10µM*	15%	-18%[57.5 µM]	23%
Cc1ccccc1N(C(=O)c1cccs1)c1nc2ccccc2s1	0%	2.2µM*	10%	-17%	21%
